Test results published in PubChem BioAssay AID1529 (NMMLSC, 2009).
Among all 290,000 compounds or so, about 4,200 (1.4%) were called active. This excerpt belongs to a sample that is enriched for actives. Unmarked numbers belong to inactive results.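 How the source made its calls: active means binding response more than 3 SD above or below the average of its plate-row segment, actives on both sides; inconclusive means wells at one plate position flagged as instrument error; inactive means the rest.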

What follows are molecules tested against Mitogen-activated protein kinase kinase kinase 3 (Homo sapiens) (UniProt Q99759) (assay: compounds raising or lowering MEK5 association with MEKK3 PB1 – biochemical, wildtype MEKK3, multiplex bead flow cytometry, Alexa488-MEK5, primary screen (AID 1529;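 further: Alexa488 bead fluorescence after subtracting the streptavidin-only scavenger bead signal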)). Conditions: bead-based flow cytometry, Alexa488-MEK5 binding to MEKK3; at 10 µM; actives lie on both sides; 0 = blocked by unlabeled MEK5, 100 = vehicle.
Chain of Mitogen-activated protein kinase kinase kinase 3 (Homo sapiens) (Q99759 whole entry, looked up): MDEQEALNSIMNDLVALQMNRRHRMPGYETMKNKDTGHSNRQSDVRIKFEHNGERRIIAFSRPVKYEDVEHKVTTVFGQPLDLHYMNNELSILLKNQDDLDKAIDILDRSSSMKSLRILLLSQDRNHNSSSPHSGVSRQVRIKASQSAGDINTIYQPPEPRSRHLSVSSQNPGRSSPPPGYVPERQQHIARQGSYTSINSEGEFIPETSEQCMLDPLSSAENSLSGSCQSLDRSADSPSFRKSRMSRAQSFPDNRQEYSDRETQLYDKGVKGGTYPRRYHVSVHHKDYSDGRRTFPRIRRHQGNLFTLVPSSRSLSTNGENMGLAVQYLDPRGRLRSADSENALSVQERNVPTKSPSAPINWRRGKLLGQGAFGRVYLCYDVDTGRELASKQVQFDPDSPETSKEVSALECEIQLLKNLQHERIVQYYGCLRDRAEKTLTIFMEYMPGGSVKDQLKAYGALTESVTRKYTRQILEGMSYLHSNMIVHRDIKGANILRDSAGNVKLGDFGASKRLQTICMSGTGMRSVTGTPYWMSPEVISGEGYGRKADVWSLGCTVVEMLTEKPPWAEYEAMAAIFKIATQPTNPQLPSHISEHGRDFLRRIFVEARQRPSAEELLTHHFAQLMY

Structure (SMILES) | binding response (% of control)
COc1ccccc1N1CCN(C(=O)c2ccc(S(=O)(=O)N3CCCCC3)cc2)CC1 | 102%
CSc1ncccc1C(=O)NC1CCCCCC1 | 102%
CCOC(=O)Cc1csc(NC(=O)CSc2nc(C)cc(=O)[nH]2)n1 | 58% [inhibitor] (active)
CCOC(=O)C[C@H]1c2ccc(C(F)(F)F)cc2S(=O)(=O)N1c1ccccc1 | 95%
COc1ccc(NC(=O)N2CCCC(C(=O)Nc3ccccc3OC)C2)cc1 (configuration not stated) | 100%
Cc1cc2cc(CNC(=O)c3cccs3)ccc2[nH]1 | 73% [inhibitor] (active)
COc1ccc(-c2[nH]ncc2CN(C)Cc2cccnc2)c(F)c1 | 108%
Cc1cccc(N2CCN(S(=O)(=O)c3ccc(-c4cc(C)no4)s3)CC2C)c1 (configuration not stated) | 97%
Cn1cccc1/C=N/NC(=O)CNc1cccc2ccccc12 | 103%
O=C(Nc1ccn(Cc2ccccc2)n1)c1n[nH]c([N+](=O)[O-])c1Cl | 99%
Cc1nc(-c2ccc(Cl)cc2)sc1C1(C)CC(c2ccc(Br)cc2)=NO1 (configuration not stated) | 100%
CCOc1ccccc1CNS(=O)(=O)c1cc(-c2cc(C)no2)ccc1C | 96%
Cc1cc(=O)oc2cc(OC(C)C(=O)NCCc3ccc(S(N)(=O)=O)cc3)ccc12 (configuration not stated) | 100%
CCOC(=O)CN(C)S(=O)(=O)c1ccc(-c2cc(C(=O)OC)sc2C(F)(F)F)cc1 | 129% (active)
CCC(=C/c1sc2ccc3ccccc3c2[n+]1C)/C=C1\Sc2ccc3ccccc3c2N1C | 23% [inhibitor] (active)
O=C(Nc1ccn(Cc2ccccc2)n1)c1cccc(F)c1 | 135% (active)
Cc1nn(-c2ccccc2)c(C)c1NC(=O)CCl | 138% (active)
CC1Cc2ccccc2N1C1=CC(=O)CC(C)(C)C1 (configuration not stated) | 100%
CCOC(=O)c1ccc(NC(=O)c2c(N)n(C)c(=O)[nH]c2=O)cc1 | 89%
O=C(c1ccc(Br)o1)N(c1ccccn1)C1CCCCC1 | 131% (active)
COc1ccc(Cl)cc1NC(=O)C(C)N1CCc2ccccc21 (configuration not stated) | 100%
CN1C(=O)/C(=C\c2ccc(-c3ccccc3)o2)SC1=S | 46% [inhibitor] (active)
CCC(=O)Nc1nnc(S(=O)(=O)N2CCCc3ccccc32)s1 | 98%

Structure (SMILES) | binding response (% of control)
CC(C)C(=O)N1c2ccccc2NC2=C(C(=O)CCC2)C1c1ccc(N(C)C)cc1 (configuration not stated) | 129% (active)
Cc1cn(COC/C=C/c2ccccc2)c(=O)[nH]c1=O | -2% [inhibitor] (active)
OCc1ccc(OCCCOc2cccc3cccnc23)cc1 | 106%
COc1ccc(CN(C)C(=O)Cc2ccsc2)c(OC)c1OC | 103%
O=C(OCc1cc(Cl)ccc1OC(F)F)c1cccnc1 | 146% (active)
Cc1noc(C)c1C(=O)OCC(=O)/C=C1\N(C)c2ccccc2C1(C)C | 100%
Cc1ccccc1-n1c(C)cc(/C=C2\NC(=O)NC2=O)c1C | 57%
CN(Cc1ccccc1Cl)C(=O)C1CCC(=O)N(CCc2cccc(F)c2)C1 (configuration not stated) | 102%
CC1(C)CC[C@]2(C(=O)O)CC[C@]3(C)C(=CCC4[C@@]5(C)CC[C@H](O)C(C)(C)C5[C@H](O)C[C@]43C)[C@@H]2C1 (some centres not stated) | 101%
Cc1cc(=O)oc2cc(OCC(=O)N3CCN(c4ccc(F)cc4)CC3)c(Cl)cc12 | 101%
CCn1cc(CN2CCN(CC(C)(C)C)C(CCO)C2)c2ccccc21 (configuration not stated) | 107%
O=C(CSc1n[nH]c(=O)n1-c1ccccc1)Nc1ccccc1C(F)(F)F | 102%
CCOC(=O)C1CCN(c2ccc(C(=O)O)cc2[N+](=O)[O-])CC1 | 103%
COc1cc(CNCc2ccc3c(c2)OCO3)c([N+](=O)[O-])cc1OC | 95%
O=C(O)CSCc1nc2ccccc2s1 | 96%
CCOC(=O)c1ccc(NC(=O)CNC(=O)c2ccco2)cc1 | 108%
COc1ccc(C(=O)CCc2ccccc2O)c(OC)c1 | 97%
COc1ccc(NC(=O)NNC(=O)COc2cc(C)c(Cl)c(C)c2)c(OC)c1 | 105%
COc1ccccc1NC(=S)N1CCN(C(c2ccccc2)c2ccccc2)CC1 | 102%
COc1ccc(S(=O)(=O)NC(C)c2ccccc2)cc1C(=O)N1CCCCC1 (configuration not stated) | 103%
COC(=O)C1=CN(Cc2ccc(OC)cc2)C=C(C(=O)OC)C1c1ccc(O)c(OC)c1 | 104%
Clc1ccc(-c2nnc(SCc3nc4ccccc4s3)o2)cc1 | 150% (active)
CC(C)(C)n1nc(Cc2cccc3ccccc23)c(C#N)c1N | 101%

Structure (SMILES) | binding response (% of control)
COc1ccc(C(=O)OCC(=O)Nc2cccc(C(C)=O)c2)cc1OC | 100%
O=C(NCCC1=CCCCC1)c1ccc(Cl)c([N+](=O)[O-])c1 | 153% (active)
O=C(c1cccc([N+](=O)[O-])c1)N1CCN(C(=O)c2ccco2)CC1 | 100%
Cn1c(=O)c2sccc2n(Cc2ccc(Br)cc2)c1=O | 101%
COc1ccc(S(=O)(=O)Nc2ccccc2C(=O)N2CCCC2)cc1C | 104%
COc1ccc(NC(=O)CCCC2CCCCC2)c(OC)c1 | 97%
O=C(Nc1ccccc1)/C(=C/c1ccc([N+](=O)[O-])cc1)NC(=O)c1ccccc1 | 111%
C#CC(C)(C)NC(=O)CSc1nc2c(c(=O)n(C)c(=O)n2C)n1CCCC | 108%
Cc1[nH]n(-c2ccccc2)c(=O)c1/C=N/NC(=O)c1ccoc1C | 108%
O=C(Nc1cccc(-c2nc3ccccc3[nH]2)c1)c1ccc(C(=O)Nc2cccc(-c3nc4ccccc4[nH]3)c2)cc1 | 63% [inhibitor] (active)
CCc1ccc(NC(=O)Cn2nnc(C(=O)NCc3ccc4c(c3)OCO4)c2N)cc1 | 100%
CC(=O)C(C)n1cnc2scc(-c3ccc(C)cc3)c2c1=O (configuration not stated) | 98%
Cn1c(SCc2nc3ccccc3s2)nnc1-c1ccc2c(c1)OCO2 | 19% [inhibitor] (active)
COc1cccc(C(C(=O)NC2CCCC2)N(C(=O)c2ccco2)c2cccc(C(C)=O)c2)c1OC (configuration not stated) | 98%
COc1ccc(C(=O)NCc2nnc(SCC(=O)Nc3cccc(OC)c3)o2)cc1 | 102%
CC(C)(C)OC(=O)N1CCC(C(=O)NNC(=O)c2ccc(Cl)cc2Cl)CC1 | 101%
CCCCC(CC)CNCc1cccn1CCN1CCOCC1 (configuration not stated) | 100%
COc1ccc(Cl)cc1NC(=O)CCS(=O)(=O)c1ccc(Br)cc1 | 80% [inhibitor] (active)
O=c1c2ccccc2ncn1CCCCOc1ccccc1F | 103%
CCOc1ccc(N(CC(=O)Nc2ccccc2F)S(=O)(=O)c2c(C)[nH]c(=O)[nH]c2=O)cc1 | 101%
COc1cccc(OCC(=O)Nc2ccccc2C(N)=O)c1 | 110%
CCS(=O)(=O)Nc1ccc(C2=NN(C(C)=O)C(c3cccs3)C2)cc1 (configuration not stated) | 55%
NS(=O)(=O)c1ccc(NC(=O)COC(=O)c2ccco2)cc1 | 98%

Structure (SMILES) | binding response (% of control)
Cc1cc(OCC(=O)Nc2c(C)n(C)n(-c3ccccc3)c2=O)ccc1[N+](=O)[O-] | 96%
COc1ccc(S(=O)(=O)N2CN(CCc3ccc(OC)c(OC)c3)c3nc4ccccc4nc32)cc1 | 64% [inhibitor] (active)
COc1cccc(NC(=O)[C@H](Cc2c[nH]c3ccccc23)NC(=O)[C@@H]2Cc3ccccc3CN2)c1 | 101%
CCC(C)OC(=O)C(C)Oc1ccc(-c2ccccc2)cc1 (configuration not stated) | 2% [inhibitor] (active)
COc1ccc(-c2csc(Nc3ccc(O)cc3)n2)cc1 | 95%
COCCN1C=C2C(=O)C(C)(OC(=O)C3CCCC3)C(=O)C=C2C=C1c1ccsc1 (configuration not stated) | 133% (active)
COc1ccc(-c2noc(COc3ccc(Cl)c(C)c3)n2)cc1 | 102%
COc1cc2cc(C(=O)N/N=C/c3cccc(OC)c3OC)[nH]c2cc1OC | 94%
Cc1[nH]c2ccccc2c1C(=O)COC(=O)c1c(-c2ccccc2)noc1C | 108%
Cc1cc(C(=O)OCC(=O)N2c3ccccc3NC(=O)C2(C)C)c(C)n1-c1ccccc1 | 130% (active)
O=C(/C=C/c1ccco1)NC(=S)Nc1ccccc1Br | 102%
CCOC(=O)/C(C#N)=C/c1ccc(N2CCCCC2)cc1 | 99%
O=S(=O)(c1ccccc1)c1nc(Cc2ccccc2)oc1N1CCOCC1 | 98%
O=C(NCc1ccccn1)c1c(O)c2c([nH]c1=O)CCCC2 | 107%
Cc1ccc(CN(CC(=O)NC2CCCCC2)C(=O)c2csnn2)cc1 | 103%
Cc1c(C)n(Cc2ccc(Cl)cc2)c2ccc(C(=O)NCCCN3CCOCC3)cc12 | 106%
COc1ccc(CCn2c(NCCCN3CCOCC3)nc3c2c(=O)[nH]c(=O)n3C)cc1 | 101%
Cn1nnnc1NCc1ccc(Cl)c(Cl)c1 | 105%
Cc1csc(NC(=O)CSc2ccc(-c3ccc(F)cc3)nn2)n1 | 100%
Clc1ccc(-n2nnnc2-c2cnc(-c3ccccn3)nc2-c2cccs2)cc1 | 100%
Cc1cccc(NC(=O)Nc2ccc(OCc3ccccc3)cc2)n1 | 99%
Cc1ccc(C(=O)N2CCN(C(=O)N3CCOCC3)CC2)cc1 | 107%
COCCOC(=O)C1=C(C)Nc2nc(C)nn2C1c1ccccc1 (configuration not stated) | 97%
